In PubChem BioAssay (NCI) one finds growth inhibition data, which are given here for nine compounds.

Structures are written as SMILES. Compounds without any hit were thinned out: in the full panel of roughly 79,000, 15% have a hit. Values without a mark were called inactive. The source made the active and inactive calls. No stated cut-off is given here; in the data, active means growth inhibition above about 70%; inactive means the rest.

Assay [1] in a line: NCI Yeast Anticancer Drug Screen. Data for the rad50 strain (AID 155).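 Further: 0% = growth of vehicle-only cultures of the same strain.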 As to conditions: S. cerevisiae rad50 strain growth inhibition, active compounds read high. The gist of the method:
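Relative growth inhibition (compound vs vehicle) was measured in yeast with a defined repair-gene alteration.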

Assay [2] can be described thus: NCI Yeast Anticancer Drug Screen. Data for the mec2-1 strain (AID 157). As to conditions: S. cerevisiae mec2-1 strain, active compounds read high. The gist of the method:
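Each compound was tested on mec2-1 yeast, a strain altered in DNA damage repair or cell cycle control. Growth inhibition is reported relative to vehicle.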

The nature of assay [3]: NCI Yeast Anticancer Drug Screen. Data for the sgs1 mgt1 strain (AID 161).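 Further: 0% = growth of cultures given vehicle only.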 Particulars: S. cerevisiae sgs1 mgt1 strain, active compounds read high. The gist of the method: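 Inhibition of yeast growth, normalised to vehicle-treated controls, is reported for a strain bearing genetic alterations in DNA damage repair.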
The nature of assay [4]: NCI Yeast Anticancer Drug Screen. Data for the cln2 rad14 strain (AID 165).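 Further: 0% = growth equal to vehicle treated cultures.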 Particulars: S. cerevisiae cln2 rad14 strain, active compounds read high. In short, it runs like this:
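Test compounds were added to cln2 rad14 yeast cultures; inhibition of growth was then determined by comparison with vehicle treatment.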

Assay [5] can be described thus: NCI Yeast Anticancer Drug Screen. Data for the bub3 strain (AID 167). As to conditions: S. cerevisiae bub3 mutant strain, active compounds read high. In short, it runs like this:
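Screening used yeast with an engineered genetic alteration affecting cell cycle control. Compound-exposed cultures were compared with vehicle cultures, and reduced growth was taken as inhibition.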

A short description of assay [6]: NCI Yeast Anticancer Drug Screen. Data for the mlh1 rad18 strain (AID 175). Particulars: S. cerevisiae mlh1 rad18 strain growth inhibition, active compounds read high. In short, it runs like this: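 Inhibition values reflect reduced growth of mutant yeast versus vehicle-treated controls following compound exposure; the mutations affect DNA damage repair.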
The mark [7] stands for this setting: at 5.0 µM (retest, dose inferred, filed as 0.5).
The mark [8] stands for this setting: at 50.0 µM (retest, dose inferred, filed as 5.0).

With `CCCCCCCCCCCCCCCCP(=O)([O-])OCC[N+](C)(C)C`, the growth inhibition in assay [1] (setting [7]) is -34%; in assay [1] (setting [8]), 99% (active); in assay [1] (at 50.0 µM), 80.8% (active); in assay [2] (setting [7]), -32%; in assay [2] (setting [8]) it was 99% (active); in assay [2] (at 50.0 µM) it was 87.3% (active). Further, the growth inhibition is 0% in assay [3] (setting [7]); 99% (active) in assay [3] (setting [8]); 89.2% (active) in assay [3] (at 50.0 µM); -27% in assay [4] (setting [7]); 99% (active) in assay [4] (setting [8]); 89.5% (active) in assay [4] (at 50.0 µM). Moreover, the growth inhibition in assay [5] (setting [7]) was -32%; in assay [5] (setting [8]), 98% (active); in assay [5] (at 50.0 µM) it was 88.5% (active); in assay [6] (setting [7]), -26%; in assay [6] (setting [8]), 98% (active); in assay [6] (at 50.0 µM), 91.5% (active).

On to `COC(=O)CS(=O)(=O)CCS(=O)(=O)CC(=O)OC`, for which the growth inhibition in assay [1] (setting [7]) was -4%; in assay [1] (setting [8]) it was 3%; in assay [1] (at 50.0 µM), -0.4%; in assay [2] (setting [7]) it was -2%; in assay [2] (setting [8]) it was 8%; in assay [2] (at 50.0 µM) it was 11.9%. Further, the growth inhibition was -1% in assay [3] (setting [7]); 14% in assay [3] (setting [8]); 4.65% in assay [3] (at 50.0 µM); -1% in assay [4] (setting [7]); 1% in assay [4] (setting [8]); -1.25% in assay [4] (at 50.0 µM). In addition, the growth inhibition in assay [5] (setting [7]) is -1%; in assay [5] (setting [8]), 15%; in assay [5] (at 50.0 µM), 60.1%; in assay [6] (setting [7]) it was -3%; in assay [6] (setting [8]), 11%; in assay [6] (at 50.0 µM), 20.4%.

In the case of `CCOC(=O)CC(=O)/C=C/c1ccncc1`, the growth inhibition in assay [1] (setting [7]) was 1%; in assay [1] (setting [8]) it was 5%; in assay [1] (at 50.0 µM), -19.2%; in assay [2] (setting [7]) it was -2%; in assay [2] (setting [8]), 0%; in assay [2] (at 50.0 µM), -8.45%. Further, the growth inhibition was -10% in assay [3] (setting [7]); -6% in assay [3] (setting [8]); -5.25% in assay [3] (at 50.0 µM); 3% in assay [4] (setting [7]); 1% in assay [4] (setting [8]); 68.7% in assay [4] (at 50.0 µM). Besides, the growth inhibition was 5% in assay [5] (setting [7]); 4% in assay [5] (setting [8]); -9.3% in assay [5] (at 50.0 µM); 1% in assay [6] (setting [7]); 3% in assay [6] (setting [8]); 0.7% in assay [6] (at 50.0 µM).

For `Cn1cccc1C(/C=C/c1ccccc1[N+](=O)[O-])c1cccn1C`, the growth inhibition in assay [1] (setting [7]) was -2%; in assay [1] (setting [8]), 20%; in assay [1] (at 50.0 µM), 18.2%; in assay [2] (setting [7]) it was 4%; in assay [2] (setting [8]) it was 4%; in assay [2] (at 50.0 µM), 6.4%. Besides, the growth inhibition is -12% in assay [3] (setting [7]); 8% in assay [3] (setting [8]); 20.9% in assay [3] (at 50.0 µM); 17% in assay [4] (setting [7]); 37% in assay [4] (setting [8]); 4.35% in assay [4] (at 50.0 µM). Also, the growth inhibition in assay [5] (setting [7]) was -3%; in assay [5] (setting [8]), 41%; in assay [5] (at 50.0 µM) it was 17.6%; in assay [6] (setting [7]), -15%; in assay [6] (setting [8]) it was 21%; in assay [6] (at 50.0 µM) it was 20.2%.

Regarding `CC(=O)Nc1ccc(N=C2c3ccccc3-c3ccc(NC(C)=O)cc32)cc1`, the growth inhibition in assay [1] (setting [7]) is 2%; in assay [1] (setting [8]), 64%; in assay [1] (at 50.0 µM), 98.4% (active); in assay [2] (setting [7]) it was 0%; in assay [2] (setting [8]) it was 52%; in assay [2] (at 50.0 µM) it was 77.3% (active). Also, the growth inhibition in assay [3] (setting [7]) was -2%; in assay [3] (setting [8]) it was 57%; in assay [3] (at 50.0 µM), 98.5% (active); in assay [4] (setting [7]) it was 3%; in assay [4] (setting [8]), 28%; in assay [4] (at 50.0 µM), 43.4%. For the same compound, the growth inhibition is -1% in assay [5] (setting [7]); 53% in assay [5] (setting [8]); 87.8% (active) in assay [5] (at 50.0 µM); -5% in assay [6] (setting [7]); 59% in assay [6] (setting [8]); 98.2% (active) in assay [6] (at 50.0 µM).

With `Cc1cccc(/C=N/NC(=S)Nc2ccc(Cl)cc2)n1`, the growth inhibition in assay [1] (setting [7]) was 6%; in assay [1] (setting [8]) it was 98% (active); in assay [1] (at 50.0 µM), 70% (active); in assay [2] (setting [7]) it was 0%; in assay [2] (setting [8]) it was 97% (active); in assay [2] (at 50.0 µM), 81.8% (active). In addition, the growth inhibition in assay [3] (setting [7]) was -5%; in assay [3] (setting [8]) it was 98% (active); in assay [3] (at 50.0 µM) it was 87% (active); in assay [4] (setting [7]), -25%; in assay [4] (setting [8]), 96% (active); in assay [4] (at 50.0 µM), 86.5% (active). In addition, the growth inhibition in assay [5] (setting [7]) was -12%; in assay [5] (setting [8]) it was 98% (active); in assay [5] (at 50.0 µM) it was 87.2% (active); in assay [6] (setting [7]) it was 35%; in assay [6] (setting [8]) it was 98% (active); in assay [6] (at 50.0 µM) it was 88.8% (active).

For `Cc1ccc(-n2cc(-c3ccc(Cl)cc3)c3c(NN)ncnc32)cc1`, the growth inhibition in assay [1] (setting [7]) was -20%; in assay [1] (setting [8]), 30%; in assay [1] (at 50.0 µM) it was 85.7% (active); in assay [2] (setting [7]), -11%; in assay [2] (setting [8]), 65%; in assay [2] (at 50.0 µM) it was 87.6% (active). Also, the growth inhibition is -8% in assay [3] (setting [7]); 61% in assay [3] (setting [8]); 87.5% (active) in assay [3] (at 50.0 µM); -20% in assay [4] (setting [7]); 37% in assay [4] (setting [8]); 90.3% (active) in assay [4] (at 50.0 µM). For the same compound, the growth inhibition in assay [5] (setting [7]) was -19%; in assay [5] (setting [8]), 53%; in assay [5] (at 50.0 µM), 87.7% (active); in assay [6] (setting [7]) it was -14%; in assay [6] (setting [8]), 65%; in assay [6] (at 50.0 µM), 76.6% (active).

For the compound `CC(O)(CO)CC(C)(O)CO` (configuration not stated), the growth inhibition in assay [1] (setting [7]) was -2%; in assay [1] (setting [8]), -10%; in assay [1] (at 50.0 µM), 12.9%; in assay [2] (setting [7]), 3%; in assay [2] (setting [8]), -6%; in assay [2] (at 50.0 µM), -7.2%. For the same compound, the growth inhibition in assay [3] (setting [7]) was -1%; in assay [3] (setting [8]), -9%; in assay [3] (at 50.0 µM) it was 1.8%; in assay [4] (setting [7]), -2%; in assay [4] (setting [8]), -14%; in assay [4] (at 50.0 µM), 77% (active). Moreover, the growth inhibition in assay [5] (setting [7]) is 2%; in assay [5] (setting [8]) it was -1%; in assay [5] (at 50.0 µM) it was -1.05%; in assay [6] (setting [7]), 1%; in assay [6] (setting [8]) it was -11%; in assay [6] (at 50.0 µM) it was -7.45%.

`CS/C(=N\N=C(/C)c1ccccn1)N1CCN(c2ccccn2)CC1`: the growth inhibition in assay [1] (setting [7]) is 1%; in assay [1] (setting [8]), 22%; in assay [1] (at 50.0 µM), 98.1% (active); in assay [2] (setting [7]), -1%; in assay [2] (setting [8]) it was 14%; in assay [2] (at 50.0 µM) it was 82.2% (active). Also, the growth inhibition in assay [3] (setting [7]) is -1%; in assay [3] (setting [8]), 96% (active); in assay [3] (at 50.0 µM), 98.6% (active); in assay [4] (setting [7]), -5%; in assay [4] (setting [8]) it was 84% (active); in assay [4] (at 50.0 µM), 64.2%. Moreover, the growth inhibition in assay [5] (setting [7]) is -7%; in assay [5] (setting [8]), 94% (active); in assay [5] (at 50.0 µM), 91.2% (active); in assay [6] (setting [7]), -8%; in assay [6] (setting [8]) it was 98% (active); in assay [6] (at 50.0 µM), 87.5% (active).
